# The supplement of paper PMC4466140
# B1: unnamed (peptide)
# chain: AVPPPPPPPPLPESL
# B2: unnamed (peptide)
# chain: VNIPSPSSSPPPIPK
# How the values were obtained:
# Test in all cases: SPOT peptide array binding signal intensity (averaged, normalized) (arbitrary units (background-subtracted, floor 0; scale differs between SH3 domains)); higher = stronger binding of the SH3 domain to the peptide
# CaNbp2 = biological target: CaNbp2
# Summary of the method: (§1)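 GST-SH3 fusions from four yeast species, purified on glutathione Sepharose, were incubated at 10 μg/ml overnight at 4°C on membranes of synthetic 15-mer peptides in which cysteines were replaced with serines. Binding signal is the normalized, background-subtracted spot intensity averaged over replicates, in domain-specific arbitrary units.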
# CaRvs167 = biological target: CaRvs167
# Summary of the method: as §1
# CaRvs167-3 = biological target: CaRvs167-3
# Summary of the method: as §1
# CaSho1 = biological target: CaSho1
# Summary of the method: as §1
# CaSla1-D1-D2 = biological target: CaSla1-D1-D2
# Summary of the method: as §1
# CaSla1-D3 = biological target: CaSla1-D3
# Summary of the method: as §1
# ScAbp1 = biological target: ScAbp1
# Summary of the method: as §1
# ScBbc1 = biological target: ScBbc1
# Summary of the method: as §1
# ScBem1-D1 = biological target: ScBem1-D1
# Summary of the method: as §1
# ScBzz1-D1 = biological target: ScBzz1-D1
# Summary of the method: as §1
# ScBzz1-D2 = biological target: ScBzz1-D2
# Summary of the method: as §1
# ScCyk3 = biological target: ScCyk3
# Summary of the method: as §1
# ScFus1 = biological target: ScFus1
# Summary of the method: as §1
# ScHof1 = biological target: ScHof1
# Summary of the method: as §1
# ScHse1 = biological target: ScHse1
# Summary of the method: as §1
# ScLsb1 = biological target: ScLsb1
# Summary of the method: as §1
# ScLsb2 = biological target: ScLsb2
# Summary of the method: as §1
# ScLsb3 = biological target: ScLsb3
# Summary of the method: as §1
# ScLsb4 = biological target: ScLsb4
# Summary of the method: as §1
# ScMyo3 = biological target: ScMyo3
# Summary of the method: as §1
# ScMyo5 = biological target: ScMyo5
# Summary of the method: as §1
# ScNbp2 = biological target: ScNbp2
# Summary of the method: as §1
# ScPex13 = biological target: ScPex13
# Summary of the method: as §1
# ScRvs167 = biological target: ScRvs167
# Summary of the method: as §1
# ScSho1 = biological target: ScSho1
# Summary of the method: as §1
# ScSla1-D1-D2 = biological target: ScSla1-D1-D2
# Summary of the method: as §1
# ScSla1-D3 = biological target: ScSla1-D3
# Summary of the method: as §1
# SpAbp1-D1 = biological target: SpAbp1-D1
# Summary of the method: as §1
# SpBbc1 = biological target: SpBbc1
# Summary of the method: as §1
# SpBzz1-D1 = biological target: SpBzz1-D1
# Summary of the method: as §1
# SpBzz1-D2 = biological target: SpBzz1-D2
# Summary of the method: as §1
# SpCyk3 = biological target: SpCyk3
# Summary of the method: as §1
# SpHof1 = biological target: SpHof1
# Summary of the method: as §1
# SpHof1-2 = biological target: SpHof1-2
# Summary of the method: as §1
# SpHof1-3 = biological target: SpHof1-3
# Summary of the method: as §1
# SpHse1 = biological target: SpHse1
# Summary of the method: as §1
# SpLsb1 = biological target: SpLsb1
# Summary of the method: as §1
# SpLsb4 = biological target: SpLsb4
# Summary of the method: as §1
# SpMyo1 = biological target: SpMyo1
# Summary of the method: as §1
# SpNbp2 = biological target: SpNbp2
# Summary of the method: as §1
# SpPex13 = biological target: SpPex13
# Summary of the method: as §1
# SpRvs167 = biological target: SpRvs167
# Summary of the method: as §1
# SpSla1-D1-D2 = biological target: SpSla1-D1-D2
# Summary of the method: as §1
# SpSla1-D3 = biological target: SpSla1-D3
# Summary of the method: as §1
# AgAbp1 = biological target: AgAbp1
# Summary of the method: as §1
# AgBbc1 = biological target: AgBbc1
# Summary of the method: as §1
# AgBem1-D1 = biological target: AgBem1-D1
# Summary of the method: as §1
# AgBzz1-D1 = biological target: AgBzz1-D1
# Summary of the method: as §1
# AgBzz1-D2 = biological target: AgBzz1-D2
# Summary of the method: as §1
# AgCyk3 = biological target: AgCyk3
# Summary of the method: as §1
# AgFus1 = biological target: AgFus1
# Summary of the method: as §1
# AgHof1 = biological target: AgHof1
# Summary of the method: as §1
# AgHse1 = biological target: AgHse1
# Summary of the method: as §1
# AgLsb1 = biological target: AgLsb1
# Summary of the method: as §1
# AgLsb4 = biological target: AgLsb4
# Summary of the method: as §1
# AgMyo5 = biological target: AgMyo5
# Summary of the method: as §1
# AgNbp2 = biological target: AgNbp2
# Summary of the method: as §1
# AgRvs167 = biological target: AgRvs167
# Summary of the method: as §1
# AgSho1 = biological target: AgSho1
# Summary of the method: as §1
# AgSla1-D1-D2 = biological target: AgSla1-D1-D2
# Summary of the method: as §1
# AgSla1-D3 = biological target: AgSla1-D3
# Summary of the method: as §1
# CaAbp1-D1 = biological target: CaAbp1-D1
# Summary of the method: as §1
# CaAbp1-D2 = biological target: CaAbp1-D2
# Summary of the method: as §1
# CaBbc1 = biological target: CaBbc1
# Summary of the method: as §1
# CaBem1-D1 = biological target: CaBem1-D1
# Summary of the method: as §1
# CaBzz1-D1 = biological target: CaBzz1-D1
# Summary of the method: as §1
# CaBzz1-D2 = biological target: CaBzz1-D2
# Summary of the method: as §1
# CaCyk3 = biological target: CaCyk3
# Summary of the method: as §1
# CaFus1 = biological target: CaFus1
# Summary of the method: as §1
# CaHof1 = biological target: CaHof1
# Summary of the method: as §1
# CaHse1 = biological target: CaHse1
# Summary of the method: as §1
# CaLsb1 = biological target: CaLsb1
# Summary of the method: as §1
# CaLsb4 = biological target: CaLsb4
# Summary of the method: as §1
# CaMyo5 = biological target: CaMyo5
# Summary of the method: as §1
binder,measurement,setting,value
B1,SPOT peptide array binding signal intensity,CaNbp2,23.5
same,SPOT peptide array binding signal intensity,CaRvs167,3.67
same,SPOT peptide array binding signal intensity,CaRvs167-3,1.5
same,SPOT peptide array binding signal intensity,CaSho1,4.5
same,SPOT peptide array binding signal intensity,CaSla1-D1-D2,≤ 0
same,SPOT peptide array binding signal intensity,CaSla1-D3,≤ 0
same,SPOT peptide array binding signal intensity,ScAbp1,≤ 0
same,SPOT peptide array binding signal intensity,ScBbc1,≤ 0
same,SPOT peptide array binding signal intensity,ScBem1-D1,≤ 0
same,SPOT peptide array binding signal intensity,ScBzz1-D1,13
same,SPOT peptide array binding signal intensity,ScBzz1-D2,≤ 0
same,SPOT peptide array binding signal intensity,ScCyk3,1
same,SPOT peptide array binding signal intensity,ScFus1,≤ 0
same,SPOT peptide array binding signal intensity,ScHof1,13.5
same,SPOT peptide array binding signal intensity,ScHse1,34
same,SPOT peptide array binding signal intensity,ScLsb1,≤ 0
same,SPOT peptide array binding signal intensity,ScLsb2,≤ 0
same,SPOT peptide array binding signal intensity,ScLsb3,≤ 0
same,SPOT peptide array binding signal intensity,ScLsb4,≤ 0
same,SPOT peptide array binding signal intensity,ScMyo3,1190
same,SPOT peptide array binding signal intensity,ScMyo5,712
same,SPOT peptide array binding signal intensity,ScNbp2,22
same,SPOT peptide array binding signal intensity,ScPex13,538
same,SPOT peptide array binding signal intensity,ScRvs167,2.33
same,SPOT peptide array binding signal intensity,ScSho1,≤ 0
same,SPOT peptide array binding signal intensity,ScSla1-D1-D2,≤ 0
same,SPOT peptide array binding signal intensity,ScSla1-D3,1.25
same,SPOT peptide array binding signal intensity,SpAbp1-D1,6
same,SPOT peptide array binding signal intensity,SpBbc1,3
same,SPOT peptide array binding signal intensity,SpBzz1-D1,3120
same,SPOT peptide array binding signal intensity,SpBzz1-D2,4.25
same,SPOT peptide array binding signal intensity,SpCyk3,≤ 0
same,SPOT peptide array binding signal intensity,SpHof1,≤ 0
same,SPOT peptide array binding signal intensity,SpHof1-2,≤ 0
same,SPOT peptide array binding signal intensity,SpHof1-3,≤ 0
same,SPOT peptide array binding signal intensity,SpHse1,10.5
same,SPOT peptide array binding signal intensity,SpLsb1,4.75
same,SPOT peptide array binding signal intensity,SpLsb4,27
same,SPOT peptide array binding signal intensity,SpMyo1,980
same,SPOT peptide array binding signal intensity,SpNbp2,16
same,SPOT peptide array binding signal intensity,SpPex13,≤ 0
same,SPOT peptide array binding signal intensity,SpRvs167,64.7
same,SPOT peptide array binding signal intensity,SpSla1-D1-D2,1
same,SPOT peptide array binding signal intensity,SpSla1-D3,≤ 0
B2,SPOT peptide array binding signal intensity,AgAbp1,8
same,SPOT peptide array binding signal intensity,AgBbc1,≤ 0
same,SPOT peptide array binding signal intensity,AgBem1-D1,28
same,SPOT peptide array binding signal intensity,AgBzz1-D1,≤ 0
same,SPOT peptide array binding signal intensity,AgBzz1-D2,5
same,SPOT peptide array binding signal intensity,AgCyk3,0.5
same,SPOT peptide array binding signal intensity,AgFus1,0.5
same,SPOT peptide array binding signal intensity,AgHof1,≤ 0
same,SPOT peptide array binding signal intensity,AgHse1,20.5
same,SPOT peptide array binding signal intensity,AgLsb1,≤ 0
same,SPOT peptide array binding signal intensity,AgLsb4,≤ 0
same,SPOT peptide array binding signal intensity,AgMyo5,2570
same,SPOT peptide array binding signal intensity,AgNbp2,≤ 0
same,SPOT peptide array binding signal intensity,AgRvs167,0.5
same,SPOT peptide array binding signal intensity,AgSho1,≤ 0
same,SPOT peptide array binding signal intensity,AgSla1-D1-D2,8
same,SPOT peptide array binding signal intensity,AgSla1-D3,≤ 0
same,SPOT peptide array binding signal intensity,CaAbp1-D1,5
same,SPOT peptide array binding signal intensity,CaAbp1-D2,9
same,SPOT peptide array binding signal intensity,CaBbc1,≤ 0
same,SPOT peptide array binding signal intensity,CaBem1-D1,10
same,SPOT peptide array binding signal intensity,CaBzz1-D1,34
same,SPOT peptide array binding signal intensity,CaBzz1-D2,4.75
same,SPOT peptide array binding signal intensity,CaCyk3,≤ 0
same,SPOT peptide array binding signal intensity,CaFus1,47.5
same,SPOT peptide array binding signal intensity,CaHof1,0.5
same,SPOT peptide array binding signal intensity,CaHse1,≤ 0
same,SPOT peptide array binding signal intensity,CaLsb1,≤ 0
same,SPOT peptide array binding signal intensity,CaLsb4,≤ 0
same,SPOT peptide array binding signal intensity,CaMyo5,1400
same,SPOT peptide array binding signal intensity,CaNbp2,19.5
same,SPOT peptide array binding signal intensity,CaRvs167,≤ 0
same,SPOT peptide array binding signal intensity,CaRvs167-3,2.25
same,SPOT peptide array binding signal intensity,CaSho1,2
same,SPOT peptide array binding signal intensity,CaSla1-D1-D2,≤ 0
same,SPOT peptide array binding signal intensity,CaSla1-D3,1.25
same,SPOT peptide array binding signal intensity,ScAbp1,≤ 0
same,SPOT peptide array binding signal intensity,ScBbc1,1
same,SPOT peptide array binding signal intensity,ScBem1-D1,≤ 0
same,SPOT peptide array binding signal intensity,ScBzz1-D1,≤ 0
same,SPOT peptide array binding signal intensity,ScBzz1-D2,6
same,SPOT peptide array binding signal intensity,ScCyk3,≤ 0
same,SPOT peptide array binding signal intensity,ScFus1,≤ 0
same,SPOT peptide array binding signal intensity,ScHof1,≤ 0
same,SPOT peptide array binding signal intensity,ScHse1,35
same,SPOT peptide array binding signal intensity,ScLsb1,≤ 0
same,SPOT peptide array binding signal intensity,ScLsb2,≤ 0
same,SPOT peptide array binding signal intensity,ScLsb3,≤ 0
same,SPOT peptide array binding signal intensity,ScLsb4,≤ 0
same,SPOT peptide array binding signal intensity,ScMyo3,3090
same,SPOT peptide array binding signal intensity,ScMyo5,2780
same,SPOT peptide array binding signal intensity,ScNbp2,6
same,SPOT peptide array binding signal intensity,ScPex13,≤ 0
same,SPOT peptide array binding signal intensity,ScRvs167,≤ 0
same,SPOT peptide array binding signal intensity,ScSho1,1.5
same,SPOT peptide array binding signal intensity,ScSla1-D1-D2,2.5
same,SPOT peptide array binding signal intensity,ScSla1-D3,≤ 0
same,SPOT peptide array binding signal intensity,SpAbp1-D1,1
same,SPOT peptide array binding signal intensity,SpBbc1,≤ 0
same,SPOT peptide array binding signal intensity,SpBzz1-D1,80.5
